Screening results deposited in PubChem by several laboratories.
EBV LMP1 NFkB: reduces LMP1-driven NF-kappaB luciferase signal; actives 0.69% (n = 350,000); inhibition, % at 12.5 µM; LMP1-induced NF-kappaB luciferase reporter cells, luminescence; in the data active = inhibition above about 41%; inconclusive = no clear call, values can overlap the other calls;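 note: 0% = neutral control wells and 100% = reference inhibitor control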
TRPM1 prom inh: inhibitors of MITF-driven TRPM1 promoter in melanoma cells; inhibition, % at 12.5 µM; actives 0.83% (n = 330,000); SK-MEL-5 TRPM1 promoter luciferase, 24 h;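 active = mean inhibition across replicates of 60% or more, whatever share of single replicates reaches that level; inconclusive = some that reach 60%, reason not given; inactive = mean inhibition across replicates below 60%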
TWEAK Fn14 block: inhibitors of TWEAK-Fn14 interaction signaling; TWEAK-stimulated Fn14 reporter cells, luciferase luminescence, 8 h; inhibition, % at 10 µM; actives 2% (n = 360,000); AID 1159606; in the data active = inhibition above about 50%
MITF TRPM1 HTS: increases MITF-driven TRPM1 promoter luciferase signal. SK-MEL-5 TRPM1-promoter luciferase, 24 h; % of positive control, neutral wells = 0. activation, % at 12.5 µM. actives 0.75% (n = 300,000);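 active = mean activation of at least 80% with every replicate also reaching 80%; inconclusive = mean reaches 80% but some replicate falls short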;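 note: 0% = neutral control wells and 100% = parthenolide positive control wells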
LGR2 antag: inhibitors of bursicon-induced Drosophila LGR2 receptor cAMP signaling; HEK293 LGR2, CRE-luciferase, bursicon-stimulated, 4 h; inhibition, % at 9.99 µM; actives 0.35% (n = 380,000); AID 720647;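 active = drop in luminescence signal, shown as inhibition above about 50% in the replicate tests, limit read from the data, passing the limit was not always enough; inconclusive = probably only some replicates passing the limit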;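 note: agonist challenge used bursicon conditioned medium at about half maximal strength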
TROY signal inh: TROY signaling inhibition. Q293 LMP1-TROYcd NF-kB luciferase reporter, 4 h. inhibition, % at 10 µM. actives 0.98% (n = 360,000). AID 1347056;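 active = compounds whose plate-normalised and pattern-corrected inhibition of the luciferase reporter signal at the single screening dose is 50% or more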
Starred values were filed as active, the others as inactive; ? = inconclusive; . = no result shown; ! = a repeat was not active. This is a sample that favours compounds with a hit; in the whole collection about 3% have one here.

SMILES	EBV LMP1 NFkB	TRPM1 prom inh	TWEAK Fn14 block	MITF TRPM1 HTS	LGR2 antag	TROY signal inh
Cc1ccccc1NC(=O)Nc1nc2ccc(S(C)(=O)=O)cc2s1	-20	-53	-72	47	-32	-26
O=C(Nc1ccc(Cl)cc1)Nc1ccc(Br)cn1	-14	-88	-5	94*	-50	-58
O=C(O)CC(CCc1ccccc1)OC1OC(CO)C(O)C(O)C1O (centres undefined)	11	3	59*	-1	12	1
Cc1noc(C)c1NC(=O)Nc1ccc2c(c1)CC(=O)N([C@@H](C)CO)C[C@@H](C)[C@H](CN(C)C(=O)Nc1ccc3c(c1)OCO3)O2	.	.	.	.	5	.
CC(=O)N1CC(=O)N2[C@H](CO)[C@@H](c3ccc(-c4ccc(C)cc4)cc3)[C@@H]2C1	.	.	.	.	3	.
O=C1N=C(N2CCN(c3cccc4ccccc34)CC2)S/C1=C/c1cccs1	78*	-8	-8	9	.	-7
Nc1cccnc1Oc1ccccc1F	2	3	9	-6	.	68*
Cc1nn(CCC#N)c2nc(-c3ccccc3)cc(C(F)(F)F)c12	-5	-7	25	7	.	52*
COc1ccc(S(=O)(=O)Nc2ccccc2OC)cc1NC(=O)c1cc2ccccc2oc1=O	2	-87	13	90*	-54	-51
O=C1OC(/C(=C\Nc2ccc(F)cc2F)[N+](=O)[O-])c2ccccc21 (centres undefined)	38	0	51*	0	-2	0
COC(=O)c1ccc(CN2C(=O)NC3(CCCc4ccccc43)C2=O)o1 (centres undefined)	-5	3	5	-1	.	17
COc1ccc(NC(=O)Nc2ccc3c(c2)CC(=O)N([C@H](C)CO)C[C@H](C)[C@@H](CN(C)S(=O)(=O)c2ccccc2)O3)cc1	.	.	.	.	-18	.
CC(=O)/C=C(/C)NC(Cc1c[nH]c2ccccc12)C(=O)O (centres undefined)	-10	3	1	-4	-2	51*!
COc1ccc2c(c1)-c1nc(NC(=O)c3ccco3)sc1CC2	-28	-78	-23	85*	-59	-42
COc1ccc(NC(=O)Nc2ccc3c(c2)CC(=O)N([C@H](C)CO)C[C@H](C)[C@H](CN(C)S(=O)(=O)c2c(C)noc2C)O3)cc1	.	.	.	.	-26	.
CCCN1C[C@H](C)[C@@H](OC)CN(C)C(=O)c2cc(NC(=O)COC)ccc2OC[C@@H]1C	.	.	.	.	-10	.
COc1ccccc1C(CCNCc1ccc(N(C)C)cc1)c1ccc(OC(C)C)cc1 (centres undefined)	-24	77*	-14	-76	36	7
CCOC(=O)c1c(C)nn(-c2ccc(NC(=O)/C=C/C(=O)O)cc2)c1C	14	9	61*	.	.	45
CCC1(C)Nc2ccccc2C(=O)N1O (centres undefined)	4	-8	3	6	.	58*
O=C1N=C(N2CCN(c3ccccc3)CC2)S/C1=C\c1cn[nH]c1-c1ccccc1	20	19	26	-20	60*	-5
COc1ccc(C(=O)C(CCCCC(CN(C)C)C(=O)c2ccc(OC)cc2)CN(C)C)cc1 (centres undefined)	-30	51	-30	-49	.	21
Cc1nn(-c2nc3ccccc3s2)c(C)c1Oc1ccccc1O	-73	-72	47	77	.	62*
Cc1ccc(-n2c(C)cc(C(=O)COC(=O)c3ccc[nH]c3=O)c2C)cc1C	-2	-1	11	6	-32	-16
c1ccc(-c2cn3ccccc3n2)cc1	-51	-52	42	59	-28	-29
C[C@H]1CN([C@@H](C)CO)C(=O)c2cc(C3=CCCCC3)cnc2O[C@H]1CN(C)Cc1ccccc1	.	.	.	.	19	.
SMILES	EBV LMP1 NFkB	TRPM1 prom inh	TWEAK Fn14 block	MITF TRPM1 HTS	LGR2 antag	TROY signal inh
CCOC(=O)N1CCC(N2C(=O)c3ccccc3C2Nc2cc(Cl)c(OC)cc2OC)CC1 (centres undefined)	75*	-8	2	9	-5	-4
CC1CC(C)CN(C(=O)CNC(=O)c2sc3ccccc3c2Cl)C1 (centres undefined)	-2	-64	-29	64	.	-43
CS(=O)(=O)Nc1ccc2c(c1)[C@@H]1C[C@@H](CC(=O)N3CCCCC3)O[C@@H](CO)[C@@H]1O2	.	.	.	.	-16	.
COc1cccc(-c2cn(CC[C@@H]3CC[C@H](NC(=O)CC4CC4)[C@@H](CO)O3)nn2)c1	.	.	.	.	3	.
Cc1ccc(S(=O)(=O)/N=C2\C=C(Nc3cccc(C(=O)O)c3)C(=O)c3ccccc32)cc1	-12	3	94*	-2	-27	-6
Oc1ccccc1-c1nc(NC2CCCC2)c2ccccc2n1	-19	18	34	-14	18	60*
O=C(CC(F)(F)F)N1C[C@@H]2[C@H](c3ccccc31)[C@@H](CO)N2C(=O)C1CCCC1	.	.	.	.	-11	.
CCOC(=O)c1cc2c(=O)n3cccc(C)c3nc2n(CC2CCCO2)c1=NC(C)=O (centres undefined)	5	-5	92*!	6	.	-20
N#C/C(=N\Nc1ccc(S(=O)(=O)N2CCc3ccccc32)cc1)C(N)=S	5	17	58*	-18	10	72*
CN(C)c1cccc(-c2csc(N3CCC(C(N)=O)CC3)n2)c1	-17	-74	-32	83*	.	-60
CCOc1ccc2nc(NC(=O)c3ccc(OCC4CCCO4)cc3)sc2c1 (centres undefined)	2	-2	62*	4	-41	49
C[C@H](NC(=O)C[C@H]1C[C@@H]2c3cc(NC(=O)C4CCC4)ccc3O[C@@H]2[C@H](CO)O1)c1ccccc1	.	.	.	.	9	.
CCn1c2ccccc2c2cc(NC(=O)c3ccc(=O)oc3)ccc21	.	.	-8	.	-4	-20
CCCCNc1c(-c2cccc(-c3ccc(OC)cc3)c2)nc2cc(C)ccn12	9	6	31	-4	92*	29
CC1C/C(=C/c2cccs2)C(=O)/C(=C/c2cccs2)C1 (centres undefined)	-5	-16	11	15	2	4
Cc1nc(S/C(=C\c2ccc(-c3ccc(C(=O)O)c(Cl)c3)o2)C(=O)O)n[nH]1	-5	-7	-6	6	3	-13
COc1ccc2c3c(n(C)c2c1)[C@H](CO)N(Cc1nccs1)CC31CN(C(C)=O)C1	.	.	.	.	-1	.
Nc1ccc(-c2nc3ccccc3s2)cn1	-13	-40	4	39	-78	-54
O=C(Nc1cc(S(=O)(=O)N2CCCCC2)ccc1Cl)c1ccccc1NS(=O)(=O)c1ccc(F)cc1	28	15	65*	-16	47	52*
Cc1ccc(-c2cc(C(=O)Nc3cccnc3)[nH]n2)c(O)c1C	-12	-100	-7	114*	-80	-36
COc1cccc2oc3cc(C#CC4(O)CCCCC4)ccc3c(=O)c12	-36	-25	73*	31	11	77*
O=C(OCC(=O)N1CCN(c2ccccc2)CC1)C1=COCCO1	6	-9	-6	.	.	2
CCOc1ccc(N2C(=O)c3ccccc3NC2(C)CC)cc1 (centres undefined)	-36	-110	-21	124*	-35	-53
